Experimental findings from paper PMC12136788 are described below.

B1: chr12:56499883:56499884:+_ENSMUSG00000021024_ENSMUST00000021412|mus_mus|FALSE|FALSE (ssRNA)
RNA: GGGAGUUCUACAGUCCGACGAUCGAUAGUAAUGUGACGGUCAAAACCGGCGCUGGAACCCCGGGACAUGGCGUUCCUGCUAUUUUAAACACAGUCUGCACCCCGUAGCACACACACCAGGGACCCAAGCCCCCUCCCGGAAGUCAACAGAGGAUUGAGCAUCA
B2: chr8:110352747:110352748:+_ENSG00000120533_ENST00000521662|hu_mus|FALSE|FALSE (ssRNA)
RNA: GGGAGUUCUACAGUCCGACGAUCCAGGGCUCUGCCUUUUGGAGUGAUUUCAGCCACCAAGUCAUCAACAGUAACGUGUUCUAGUCCUUUUUCUUUAAUUACCUCUUUACAGUGUGCCUUUAGCUGAUCCUUCCAGCCGCACUCCAACAGAGGAUUGAGCAUCA
B3: chr6:31457689:31457690:+_ENSMUSG00000025609_ENSMUST00000142469|perfect_dup|motif|central (ssRNA)
RNA: GGGAGUUCUACAGUCCGACGAUCUGAUCAGGUCUACCAGGUUGCCUUUAGGAGGAGUCAUGCUGUCAGGAAAGAAAUUUACGGAGGUGUCAAAGAGCUGAGUUCUUUGAGCAUAGGUAUGAUCCACAUCUGAAAAGCCAUAAUCAACAGAGGAUUGAGCAUCA
B4: chr12:25667166:25667167:+_ENSMUSG00000036333_ENSMUST00000066652|mus_mus|motif|central (ssRNA)
RNA: GGGAGUUCUACAGUCCGACGAUCUCUUCCACAUAAUUUAUCACACUCUGUGAUAUAAGAACCGACAUUUUCACAGAAAUCGGUAGCCGACUUUAAUUCACCGUGUCACGGCCUGGCCGAAGACGGCGCCCUCAGCUCUGCAGACAACAGAGGAUUGAGCAUCA
B5: chr19:8913615:8913616:-_ENSMUSG00000071658_ENSMUST00000096259|mus_hu|mus_mus_mus_hu_False|1_8 (ssRNA)
RNA: GGGAGUUCUACAGUCCGACGAUCAGGGUACCAAAACCUUCUGCCUGAAAUGGGUGCCCCACCCAGUAGGGAGUUGCAGCUGAAAGUAUCUGAUGCAGAAGCAGUGACUAUACGAAAGGAGGCCCCUGAUGCUCAGACGAGAUCCAACAGAGGAUUGAGCAUCA
B6: chr2:241070490:241070491:-_ENSG00000172428_ENST00000607357|hu_mus|FALSE|FALSE (ssRNA)
RNA: GGGAGUUCUACAGUCCGACGAUCUCACAGACAUGGAGCACAUAGGACCGGGCGGCCUCACUGGACAUCAUCAUCAUCAAAAAGGUCUUCAAAAUCAUUAAAAAAGUCUGCAUGAACGGCCUUCUCAUUGGCUGCCAGGUCCAUCAACAGAGGAUUGAGCAUCA
B7: chr11:100882373:100882374:+_ENSMUSG00000019302_ENSMUST00000044721|mus_mus|FALSE|FALSE (ssRNA)
RNA: GGGAGUUCUACAGUCCGACGAUCUUCCUGGUUAGUGUUGAUUUCCUUCAGUUCAUUUUCAAUCUUCUCGAAAUUGGCCUCUAAGUCGAUCAUGUCCCGAGGGAAGGGCACCUCUGGGUUUUCACCGGUGUCCAUAAUUGGGAUCAACAGAGGAUUGAGCAUCA
B8: 90660906_90661026_1561_CDS_ENSG00000112182_ENST00000537989|human|control|control (ssRNA)
RNA: GGGAGUUCUACAGUCCGACGAUCAUCCCCCGCUCUGUCCUUGGCGUCAGGCUCAUCUCCAGACAGGCAGAGCGUGAUGCUCUCUUCCUCAUUCUCUUCACUGGGCGGCUCACUUUUAAUCUGCCCCCUGGCAAGCCCCGGCUUCAACAGAGGAUUGAGCAUCA
B9: chr2:119552488:119552489:+_ENSMUSG00000027304_ENSMUST00000028767|mus_hu|FALSE|FALSE (ssRNA)
RNA: GGGAGUUCUACAGUCCGACGAUCGAACAUCGCUUCUUUCCACUUCAUAAACUCACUUUCGGUGAAUUCUUGGUUUGAGACAAACUCUAAACGGAACACGCGUUGGUCAUUGCCAUGCCGUAGUUGCAGCCCUUUGUUUGUUCUCAACAGAGGAUUGAGCAUCA
B10: 98509248_98511339_722_CDS_ENSG00000140450_ENST00000268042|human|control|control (ssRNA)
RNA: GGGAGUUCUACAGUCCGACGAUCGUAUCCCUUUCUUUCAAUUUUGGCACUCAGCGAGACUGGACCAGAAGUGAAAAACCAACAGCCAACCAUUUUCUCUUGAGUUUUCAAUACAGGGGUUAAUAAUGCUGGUGUGUUGACAUCCAACAGAGGAUUGAGCAUCA
B11: chr16:45382771:45382772:-_ENSMUSG00000022661_ENSMUST00000163230|mus_mus|mus_mus_mus_hu_True|1_38 (ssRNA)
RNA: GGGAGUUCUACAGUCCGACGAUCCUGGGUCAUGUUAUAAGACAAAUGGACAGGGAGGGCAUGCUUCUCAAAAAAUGUGAGCUAUUGUCUAAGACUAACAAUAUUGCUCUAGCUAUAAAAAUAAGUUAAAUGAAUAAACAUUACCAACAGAGGAUUGAGCAUCA
B12: chr16:45382771:45382772:-_ENSMUSG00000022661_ENSMUST00000163230|mus_mus|mus_mus_mus_hu_True|38_98 (ssRNA)
RNA: GGGAGUUCUACAGUCCGACGAUCCUGGGUCAUGUUAUGGGCCCAAUGGACAGGGAGGGCAUGCUUCUCAAAAAAUGUGAGCUAUUGUCUAAGACUAACAAUAUUGCUCUAGCUAUAAAAAUAAGUUAAAUGAAUAAGUUAAGACAACAGAGGAUUGAGCAUCA
B13: chr3:8561242:8561243:+_ENSMUSG00000027500_ENSMUST00000029002|mus_hu|FALSE|FALSE (ssRNA)
RNA: GGGAGUUCUACAGUCCGACGAUCAACAACCAGCUCACAGUUUCCAAGUGGAAAAAUAUUCAGUAGCAUCAUGUACUUGUACUAUAGGUAAGAGCUUAAAAUGAACAUCAUCAAUCAUGGCAUCCACAAAUAAGCCACCUGACACAACAGAGGAUUGAGCAUCA
B14: 107603385_107603505_2018_CDS_ENSG00000091136_ENST00000393561|human|control|control (ssRNA)
RNA: GGGAGUUCUACAGUCCGACGAUCGGAAUAUGGUAUGUUGUCAAUGAAAAACUCCAAAUAAGCCCCUUCAGGCACUCGGACGAAGCCGGCUCCAGUCCAGGAGGGAAUCCGGUCCUGGAUAUAUUGCCGCUCCACUAUGCUAACCAACAGAGGAUUGAGCAUCA

Over roughly 24,000 sequences, “enrichment r” has its median near 0.99; the highest 2% begin near 3.7. Only a selection was taken, and the highest values are over-represented in it overall.

In the assay the target is T1, UNK ZnF1-3 (human, UniProt Q9C0B0 31-174).
T1 sequence: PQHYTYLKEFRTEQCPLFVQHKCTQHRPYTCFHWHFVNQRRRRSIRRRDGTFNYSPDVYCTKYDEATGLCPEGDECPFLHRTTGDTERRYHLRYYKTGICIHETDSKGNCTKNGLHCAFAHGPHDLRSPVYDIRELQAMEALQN
The assay can be described thus: nsRBNS (natural sequence RNA bind-n-seq); RBNS binding buffer (assumed for nsRBNS): 25 mM Tris pH 7.5, 150 mM KCl, 3 mM MgCl2, 0.01% Triton X-100, 500 ug/ml BSA, 20 U/ml SUPERase-In, 4 C; UNK is unkempt and MSI1 is Musashi-1; names of the RNAs are library labels; protein concentration not given here; high values mean tight binding.
As for B1, the binding signal is 0.679 enrichment R.

For the molecule B2, the binding signal amounted to 0.801 enrichment R.

B3 had a binding signal of 1.63 enrichment R.

As to B4, the binding signal came to 0.699 enrichment R.

B5 registered a binding signal of 1.25 enrichment R.

The molecule B6 displayed a binding signal of 0.924 enrichment R.

On to B7, for which the binding signal came to 0.394 enrichment R.

In the case of B8, the binding signal is 0.641 enrichment R.

Regarding B9, the binding signal was 0.468 enrichment R.

Take B10: the binding signal is 1.16 enrichment R.

As for B11, the binding signal came to 6.59 enrichment R.

B12 came in with a binding signal of 11.2 enrichment R.

Regarding B13, the binding signal was determined as 1.49 enrichment R.

In turn, B14 gave a binding signal of 0.989 enrichment R.
